According to PubChem BioAssay AID651813 (National Center for Advancing Translational Sciences (NCATS), 2012):
Several values for one entry are separate records, joined by “and”; a condition that tells them apart may be missing. Equal entries are not always repeated. About 1,100 (52%) of roughly 2,100 compounds were called active. Not shown: some 27% with an inconclusive outcome. The call rests on the fitted dose curve; in most records, active means well fitted inhibition curve with a large enough effect; inconclusive means small, poorly fitted or top-dose-only effect; inactive means no such curve, though single readings can be large or run the other way. So high a share suggests a set chosen from earlier hits. The list shows a part of the results.

Biological target: DNA dC->dU-editing enzyme APOBEC-3G (Homo sapiens) (UniProt Q9HC16)
Sequence (Q9HC16 whole entry, looked up): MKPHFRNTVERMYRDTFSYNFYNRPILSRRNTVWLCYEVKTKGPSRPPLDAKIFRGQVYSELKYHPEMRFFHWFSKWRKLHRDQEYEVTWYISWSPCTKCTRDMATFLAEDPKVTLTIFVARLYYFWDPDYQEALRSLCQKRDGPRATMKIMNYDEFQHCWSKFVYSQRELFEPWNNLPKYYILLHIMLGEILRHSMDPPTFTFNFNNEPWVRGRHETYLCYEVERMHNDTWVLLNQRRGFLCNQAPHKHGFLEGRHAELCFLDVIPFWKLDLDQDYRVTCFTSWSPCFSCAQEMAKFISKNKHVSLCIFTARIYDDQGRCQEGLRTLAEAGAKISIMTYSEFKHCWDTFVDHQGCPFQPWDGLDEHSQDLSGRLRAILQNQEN
Experiment: qHTS for inhibitors of Vif-A3G interactions: Cherry picks counterscreen;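 further: hits raise yellow fluorescence by blocking Vif-driven A3G-eYFP degradation; nearly all actives have a fitted effect of over 70% in size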;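 on max response: max response given as percent of control signal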
Settings: HeLa A3G-eYFP + Vif (tagged APOBEC3G with the HIV-1 protein that degrades it), eYFP fluorescence, 24 h
How it was run: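 Readout is eYFP fluorescence (488 nm excitation, 500-530 nm emission) measured on Acumen Explorer after 24 h compound exposure, several concentrations, at 37 deg C. Cells: HeLa stably co-expressing Vif and C-terminally eYFP-tagged A3G; MG132 positive control.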
Potency means the concentration at half of the fitted maximal effect.

| Structure (SMILES) | Potency | max response |
| --- | --- | --- |
| N#C/C(=C\c1ccc(N2CCOCC2)o1)C(=O)NC1CCCCC1 | 17.7 µM (active) | – |
| Cc1c2ccccc2nc2c(F)c(NC(C)C)c(F)c(F)c12 | 8.2 µM (active) | – |
| CCCOc1ccc(C(=O)Nc2cccc(NC(=O)c3ccc(Cl)cc3Cl)c2)cc1 | 16.4 µM (active) | – |
| CN1C(=O)/C(=C\c2ccc(N(C)C)cc2)OC1=S | 2.8 µM (active) | – |
| CC(=O)c1c(C)oc2c1cc(NS(=O)(=O)c1ccc(Br)cc1)c1ccccc12 | 1.64 µM (active) | – |
| c1ccc2c(c1)Cc1cc3ccccc3nc1-2 | 1.64 µM (active) | – |
| C=CCNC(=S)N/N=C/c1ccc(C)cc1C | – | -13.8% (inactive) |
| O=C1[C@@H]2[C@@H](CN3CN(c4ccccc4)N=C(c4ccccc4)[C@@]23c2ccccc2)C(=O)N1c1ccccc1 | – | 3.63% (inactive) |
| COc1ccc(C(=S)N2CCN(c3cccc(Cl)c3)CC2)c(OC)c1 | 3.53 µM (active) | – |
| COc1ccc(C(=O)/C=C/Nc2ccc([N+](=O)[O-])cc2C)c(OC)c1 | 23.1 µM (active) | – |
| Cc1cc(C(=O)N/N=C/c2ccc(C)o2)c2ccccc2n1 | 4.98 µM (active) | – |
| COc1ccc(NC(=O)C2(C)Cc3c(-c4cccc(C(N)=O)c4)ccnc3O2)cc1 (stereo not given) | 4.44 µM (active) | – |
| Cc1ccnc(N/C=C(\C#N)c2nc(-c3cccc(Br)c3)cs2)c1 | 11.2 µM (active) | – |
| CCN(CC)c1ccc(/C=C/c2ccnc3ccccc23)cc1 | 14.6 µM (active) | – |
| CCCCCCc1cc2cc(-c3nnc(-c4ccccc4OC)o3)c(=O)oc2cc1O | 7.04 µM (active) | – |
| CCCN1C(=O)S/C(=C/c2ccc(N3CCOCC3)o2)C1=O | – | 50.5% (inactive) |
| COc1cc(/C=C2/CCC/C(=C\c3cc(O)c(OC)c(Cl)c3)C2=O)cc(Cl)c1O | 14.6 µM (active) | – |
| CC(CC(=O)Nc1ccc2c(c1)c(=O)n(C)n2-c1ccccc1F)c1ccccc1 (stereo not given) | 15.8 µM (active) | – |
| Cn1cc(C2=C(c3ccc(Cl)cc3Cl)C(=O)NC2=O)c2ccccc21 | 2.06 µM (active) and 8.2 µM (active) | – |
| CCN(CC)c1ccc(/C=C2\C(=N)N3N=C(CC(=O)N4CCOCC4)SC3=NC2=O)cc1 | 1.58 µM (active) | – |
| CCOC(=O)c1c(NC(=O)CSc2nc3ccc(OC)cc3[nH]2)sc2c1CC(C)(C)NC2(C)C | – | -23% (inactive) |
| CCOc1cc(/C=C(\C#N)c2nc(-c3cccs3)c(NC(C)=O)s2)ccc1O | – | 51.1% (inactive) |
| CN(C)CCCN(C(=O)/C=C/c1cccs1)c1nc2ccc(F)cc2s1 | – | -22.2% (inactive) |

| Structure (SMILES) | Potency | max response |
| --- | --- | --- |
| CCCN1CCc2c(sc(NC(=O)c3ccc(S(=O)(=O)N4CCN(C(=O)OCC)CC4)cc3)c2C(N)=O)C1 | 23.1 µM (active) | – |
| CC1(C(=O)NCc2cccs2)Cc2c(-c3ccc(C(N)=O)cc3)ccnc2O1 (stereo not given) | 9.94 µM (active) | – |
| C=CCSc1nc2ccccc2n1C(=O)/C=C/c1cc(OC)c(OC)c(OC)c1 | 8.86 µM (active) | – |
| Cc1ccc(/C=N/NC(=O)c2nc3nc(C)cc(C)n3n2)cc1 | – | -10.8% (inactive) |
| CCc1ccc(C2=NN(S(C)(=O)=O)C(c3cccs3)C2)cc1 (stereo not given) | 14 µM (active) | – |
| Nc1c(C(=O)N/N=C/c2ccccc2Cl)oc2nc(-c3ccccc3)cc(-c3ccco3)c12 | 2.91 µM (active) | – |
| CCC(C)Sc1ccc(-c2nc3cc(C)ccn3c2NC2CCCCC2)cc1 (stereo not given) | – | 26.9% (inactive) |
| CCOC(=O)/C(C#N)=C\C=C1C=CN(C)C=C1 | 2.31 µM (active) | – |
| CCN(CC)c1ccc(/C=N/NC(=O)c2ccco2)c(O)c1 | 7.9 µM (active) | – |
| O=C(COc1ccccc1)NC(=S)Nc1cccc2c(O)cccc12 | – | -0.841% (inactive) |
| CCN(CC)C(=O)c1sc2nc(-c3cccs3)cc(-c3ccc(Cl)cc3)c2c1N | 15.8 µM (active) | – |
| COc1cc(OC)c(/C=C/c2ccnc3ccccc23)c(OC)c1 | 7.31 µM (active) | – |
| COc1ccc(-c2cc3ccccc3oc2=O)cc1NC(=S)NC(=O)c1ccc2c(c1)OCCO2 | – | -2.77% (inactive) |
| S=C(NC1CCCCC1)N(CCc1ccccc1)CCc1ccccc1 | – | -10.7% (inactive) |
| CCOc1ccc(S(=O)(=O)NCc2ccccn2)cc1NC(=O)c1ccccc1 | 3.96 µM (active) | – |
| COc1ccccc1NS(=O)(=O)c1cc([N+](=O)[O-])ccc1N/N=C/c1c[nH]c2ccccc12 | 9.2 µM (active) | – |
| COc1cc(N2CCCC2)c(OC)cc1/C=C(/C#N)c1ccc(F)cc1 | 8.2 µM (active) | – |
| CCSc1nc2ccccc2n1C(=O)/C=C/c1ccc(OC)c(OC)c1 | 4.98 µM (active) | – |
| NNC(=S)Nc1c(F)cc(F)cc1Br | – | -0.636% (inactive) |
| Cc1ccc(N=C2NC(=O)/C(=C/c3cn(C)c4ccccc34)S2)cc1C | 17.7 µM (active) | – |
| COC(=O)C1=C(Nc2ccc(C)cc2)C=C(C)C(C(=O)OC)C1c1cccc(OC)c1 (stereo not given) | 11.2 µM (active) | – |
| COCCCNC(=S)N/N=C/c1cccc(OC)c1O | – | 7.9% (inactive) |
| COc1cnc(-c2ccccn2)nc1Oc1ccc(F)cc1F | – | -4.73% (inactive) |

| Structure (SMILES) | Potency | max response |
| --- | --- | --- |
| Cc1ccc(CNC(=O)Cc2ccc(-n3cccc3)cc2)cc1 | 1.98 µM (active) | – |
| CCOC(=O)c1ccc(NC(=O)CSc2nc(-c3cccs3)cc(C(F)(F)F)c2C#N)cc1 | 23.1 µM (active) | – |
| Cn1c(=O)c(N)c2c3c(c(Br)ccc31)C(=O)c1ccccc1-2 | – | 44.6% (inactive) |
| Cc1ccc(S(=O)(=O)C(C#N)c2nc3ccccc3nc2N2CCCC2)cc1 (stereo not given) | 16.4 µM (active) | – |
| Cc1cccc(/C=C/C(=O)c2ccc([N+](=O)[O-])o2)c1 | – | -131% (inactive) |
| CNC(=O)C(Sc1nc(C)nc2c1oc1ccccc12)C(C)=O (stereo not given) | – | -16.6% (inactive) |
| CCOC(=O)CCc1ccc(NC(=O)/C=C/c2ccc([N+](=O)[O-])o2)cc1 | 11.6 µM (active) | – |
| CCN(CC)c1ccc(/C=C/c2cc(-c3ccccc3)c3ccccc3n2)cc1 | 1.98 µM (active) | – |
| O=C(NCc1ccco1)C1Cc2c(-c3cccc(F)c3)ccnc2O1 (stereo not given) | 5.59 µM (active) | – |
| Cn1cccc1/C=C1\SC(=Nc2ccccc2)NC1=O | 2.5 µM (active) | – |
| O=C(COC(=O)c1ccc(NS(=O)(=O)c2cccs2)cc1)NCc1ccco1 | 15.8 µM (active) | – |
| CN1CCCc2cc(/C=C/c3ccnc4ccccc34)ccc21 | 5.8 µM (active) | – |
| Cc1ccc(-c2nc3sc(C#N)c(N)n3c(=O)c2C#N)cc1 | 25.9 µM (active) | – |
| Cc1cccn2c(=O)c3cc(C#N)c(=NC(=O)c4cccs4)n(CCCOC(C)C)c3nc12 | – | -8.85% (inactive) |
| Cc1cc(-n2c(SCC(=O)Nc3ccc(Br)cc3)nc3n[nH]c(C)c3c2=N)ccc1Cl | – | -13.3% (inactive) |
| COc1ccc(C)cc1Nc1c2c(nc3ccccc13)CCC2 | 0.886 µM (active) | – |
| O=C1/C(=C/c2ccc(N3CCCC3)cc2)NC(=S)N1C1CC1 | 7.31 µM (active) | – |
| O=C(NCCc1ccccc1Cl)c1ccc(Cn2c(=O)c3cccn3c3cccnc32)cc1 | 14.6 µM (active) | – |
| COc1cc(/C=C/C(=O)c2ccc3c(c2)OCCO3)cc(Br)c1OCC(=O)N(C)C | 14 µM (active) | – |
| CC(=O)n1c2ccccc2c2nc3ccccc3nc21 | 2.59 µM (active) | – |
| CN(C)c1ccc(/C=C/c2cc[n+](C)cc2)cc1 | 12.5 µM (active) | – |
| COc1ccc(C2=CC(c3ccc(N(C)C)cc3)n3nnnc3N2)cc1 (stereo not given) | 23.1 µM (active) | – |
| N#C/C(=C\c1ccc(N2CCOCC2)o1)c1ccccc1 | 14 µM (active) | – |

| Structure (SMILES) | Potency | max response |
| --- | --- | --- |
| Cc1ccc(-c2cc(NC=O)c3ncc(-c4cccc(C(=O)N(C)C)c4)n3c2)cc1 | 8.86 µM (active) | – |
| C[C@@H]1O[C@@H](O[C@@H]2C(=O)c3c(O)cc(O)cc3O[C@H]2c2ccc(O)c(O)c2)[C@H](O)[C@H](O)[C@H]1O | – | -0.692% (inactive) |
| CC(=O)N1CCc2c(sc(NC(=O)CSc3ccccc3)c2-c2nc3ccccc3s2)C1 | 29.1 µM (active) | – |
| COc1ccc2ccccc2c1C1NC(=O)c2ccccc2N1 (stereo not given) | 4.98 µM (active) | – |
| CCCCN(CCCC)c1ccc(/C=C/c2ccnc3ccccc23)cc1 | 16.4 µM (active) | – |
| Cn1c(=O)c2c(nc(NC3CCCC3)n2C)n(C)c1=O | – | -1.35% (inactive) |
| CCN(CC)c1ccc(/C=N/N=C(N)N)c(O)c1 | 5.59 µM (active) | – |
| O=C(Nc1ccc([N+](=O)[O-])cc1)C(Cc1ccccc1)N1C(=O)c2cccc3cccc(c23)C1=O (stereo not given) | 8.86 µM (active) | – |
| Cc1ccc(C=NNC(=O)c2cc(-c3cccnc3)nc3ccccc23)o1 | 15.8 µM (active) | – |
| CC(CC(=O)Nc1ccc2c(c1)c(=O)n(C)n2Cc1ccc(F)cc1)c1ccccc1 (stereo not given) | – | -26% (inactive) |
| CCCCOc1ccc(-c2cc(C(F)(F)F)c(C#N)c(SCC(=O)O)n2)cc1 | 23.1 µM (active) | – |
| Cc1cc2c(cc(C(=O)OCC(=O)NCc3cccs3)n2C(C)C)o1 | 6.27 µM (active) | – |
| COc1ccccc1C(=O)N1CCN(c2cccc(Cl)c2)CC1 | 1.4 µM (active) | – |
| C(=Cc1c[nH]c2ccccc12)c1ccc2ccccc2n1 | 20.6 µM (active) | – |
| CCOc1ccccc1C1NC(=O)c2ccccc2N1 (stereo not given) | 2.5 µM (active) | – |
| N#C/C(=C\c1ccc(N2CCOCC2)o1)C(=O)NCCc1ccccc1 | 3.26 µM (active) | – |
| Cc1ccc(-c2nc3ncccc3o2)cc1NC(=O)c1ccc([N+](=O)[O-])o1 | – | 3.91% (inactive) |
| CCN(CC)c1cc(C)c(/C=C/c2ccnc3ccccc23)cc1C | 16.4 µM (active) | – |
| CC(=O)c1cccc(NC(=O)/C=C/c2ccc([N+](=O)[O-])s2)c1 | 10.3 µM (active) | – |
| COc1ccc2c(C)cc(SCC#N)nc2c1 | 18.4 µM (active) | – |
| CS(=O)(=O)Nc1ccc(C2=NN(S(=O)(=O)c3ccccc3)C(c3cccs3)C2)cc1 (stereo not given) | 20.6 µM (active) | – |
